# Test results from article PMC5540273 (PLoS ONE, 2017).
# What was measured:
# Conditions in all cases: concentration: 1 μM,replicates: in singlicate; n = 1
# PCTK2 = system: T1, PCTK2
# T1 construct: gene CDK17
# PCTK3 = system: T2, PCTK3
# T2 construct: gene CDK18
# PDGFRA = system: PDGFRA
# PDGFRB = system: PDGFRB
# PDPK1 = system: PDPK1
# PFTAIRE2 = system: PFTAIRE2
# PFTK1 = system: T3, PFTK1
# T3 construct: gene CDK14
# PHKG1 = system: PHKG1
# PHKG2 = system: PHKG2
# PIK3C2B = system: PIK3C2B
# PIK3C2G = system: PIK3C2G
# PIK3CA = system: PIK3CA
# PIK3CB = system: PIK3CB
# PIK3CD = system: PIK3CD
# PIK3CG = system: PIK3CG
# PIK4CB = system: T4, PIK4CB
# T4 construct: gene PI4KB
# PIKFYVE = system: PIKFYVE
# PIM1 = system: PIM1
# PIM2 = system: PIM2
# PIM3 = system: PIM3
# 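Note: KINOMEscan kinase panel screen.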
Compound,%Inh (PCTK2) [%],%Inh (PCTK3) [%],%Inh (PDGFRA) [%],%Inh (PDGFRB) [%],%Inh (PDPK1) [%],%Inh (PFTAIRE2) [%],%Inh (PFTK1) [%],%Inh (PHKG1) [%],%Inh (PHKG2) [%],%Inh (PIK3C2B) [%],%Inh (PIK3C2G) [%],%Inh (PIK3CA) [%],%Inh (PIK3CB) [%],%Inh (PIK3CD) [%],%Inh (PIK3CG) [%],%Inh (PIK4CB) [%],%Inh (PIKFYVE) [%],%Inh (PIM1) [%],%Inh (PIM2) [%],%Inh (PIM3) [%]
CN1CCN(CCNc2nc3cc(Oc4ccc(NC(=O)Nc5cc(C(F)(F)F)ccc5F)cc4)ccc3[nH]2)CC1.Cl.Cl [GW768504],0,0,84,99.6,0,37,18,0,0,14,0,0,0,0,0,0,0,10,2,0
CC(=O)Nc1ccc(-c2cc3ncnc(SCC(=O)O)c3s2)cc1,0,24,64,88,0,4,0,21,3,6,0,0,26,5,1,0,38,10,48,22
CNC(=O)c1ccccc1Nc1nc(Nc2cccc(CS(C)(=O)=O)c2)ncc1C.O=CO [GSK1520489],0,18,94,99.9,49,0,16,63,49,0,0,0,0,0,20,12,0,18,0,0
CC(C)S(=O)(=O)N1CCN(Cc2ccc3c(c2)nc(NC(=O)c2ccsc2)n3C[C@H](O)c2ccccc2)CC1 [GW635815],0,4,0,38,4,19,0,64,43,0,0,0,0,21,0,0,0,8,0,7
COc1ccc(Nc2nccc(N3CCC(NC(=O)c4cccc(C#N)c4)C3)n2)cc1 (stereo not drawn) [GSK1379730],0,3,0,4,26,0,0,0,0,0,0,0,0,25,0,0,0,0,0,0
FC(F)(F)c1cc(Br)cc(Nc2nccc(-c3cnn4ncccc34)n2)c1 [GW810578],21,31,64,98.4,5,0,14,16,0,0,25,3,16,51,10,30,10,25,0,23
Cc1ccc(CC(=O)N2CCc3cc(-c4cn(C)c5ncnc(N)c45)ccc32)cc1 [GSK2634758],0,0,39,96.4,57,9,17,0,0,40,4,0,0,36,0,0,1,0,0,0
Cn1ccc2ncnc(Oc3ccc(NC(=O)Nc4cnn(C(C)(C)C)c4)c(Cl)c3)c21,5,0,99.6,100,5,0,0,0,0,27,8,10,0,14,7,0,0,0,7,0
NC(=O)Nc1sc(-c2ccc(F)cc2)cc1C(N)=O [GW789449],100,0,5,54,13,16,0,1,0,40,19,0,0,30,1,18,22,0,0,0
